# Screening results: PubChem, National Center for Advancing Translational Sciences (NCATS)
# Most compounds without a hit are left out; they make up all but 0.47% or so of the library.
# AID inh: Primary qHTS assay for inhibitors of Activation Induced Cytidine Deaminase (AID): AID signal. actives 0.32% (n = 91,000). Single-stranded DNA cytosine deaminase (Homo sapiens), Q9GZX7. AID deamination FRET fluorescence, UDG-coupled, 4 h. Potency, µM (series often up to 115 µM), actives largely listed as inhibitors; note: nearly all actives have a fitted effect of over 25% in size
# Target sequence (Q9GZX7 whole entry, looked up): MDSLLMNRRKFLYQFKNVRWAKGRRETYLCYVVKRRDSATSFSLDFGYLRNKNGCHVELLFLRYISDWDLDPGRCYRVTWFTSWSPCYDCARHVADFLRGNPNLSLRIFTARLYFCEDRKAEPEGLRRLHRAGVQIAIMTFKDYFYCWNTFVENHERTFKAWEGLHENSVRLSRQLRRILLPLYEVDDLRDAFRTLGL
# UDG counter: Primary qHTS assay for inhibitors of Activation Induced Cytidine Deaminase (AID): UDG Counterscreen signal | Uracil-DNA glycosylase | FRET deamination/UDG coupled assay, UDG read, 4 h | Potency, µM (top dose mostly 115 µM), most hits filed as inhibitors | actives 0.14% (n = 91,000); note: nearly all actives have a fitted effect of over 65% in size
# Hits are given with their value; 0 = inactive; ? = inconclusive. Calls come from the whole dose curve; as a rule, active = well fitted curve in the direction sought with a large enough effect; inconclusive = small, poorly fitted or top-dose-only effect, or another doubt; inactive = no such curve, though single readings can be large; an effect the other way counts as inactive or inconclusive.
SMILES,AID inh,UDG counter
Cc1cccc(NC(=O)c2c(NC(=O)C(F)(F)F)sc3c2CCCCC3)c1,79µM,0
Cc1ccc(Cl)cc1NC(=O)Nc1cn(CC(C)C)c(=O)c2ccccc12,79µM,0
CCc1ccc(NC(=O)c2sc3ncnc(N(C)C4CCCCC4)c3c2C)cc1,0,79.4µM
Cc1ccc(-c2csc(Nc3ccc(S(=O)(=O)Nc4nc(C)cc(C)n4)cc3)n2)cc1,0,?
Cc1nn(-c2ccccc2)c(OC(=O)C(C)C)c1Sc1ccc(Cl)cc1,?,0
COc1cc2ncn(CCC(=O)N3CCN(c4cccc(Cl)c4)CC3)c(=O)c2cc1OC,0,0
CCC(Sc1nc2c(sc3ccccc32)c(=O)n1CCc1ccccc1)C(=O)N(CC)CC (stereo not given),0,0
O=C(CSc1nc2c(oc3ccccc32)c(=O)n1Cc1ccco1)Nc1cccc(Cl)c1,0,0
COc1ccc(-c2nn(C)c3sc(C(=O)N4CCN(c5ccccc5F)CC4)cc23)cc1OC,?,89µM
CC(Cl)C(=O)NC1(C#N)CCCCC1 (stereo not given),0,0
CCc1nnc2c3ccccc3nc(Nc3cc(C)cc(C)c3)n12,0,0
COCCn1c(=O)[nH]c2cc(C(=O)N3CCN(c4ccc(F)cc4)CC3)ccc2c1=O,0,0
Cc1nc2c(C(=O)NCc3ccccc3)c[nH]n2c(=O)c1Cc1ccccc1Cl,89µM,0
CCOc1ccc(-n2c(C)nc3cc(C(=O)NCCC4=CCCCC4)ccc32)cc1,0,0
O=C1CCCN1c1ccc(-c2csc(-c3ccsc3)n2)cc1,0,0
O=C(NCCc1ccccc1)C(=O)NCC(c1cccnc1)N1CCN(c2ccc(F)cc2)CC1 (stereo not given),0,0
O=C(C1CC1)N(Cc1ccc2c(c1)CN(S(=O)(=O)c1cc(F)ccc1F)CCO2)c1ccccc1,0,89µM
Cc1ccc(C)c(CSc2ccc3nnc(CCNS(=O)(=O)c4ccccc4)n3n2)c1,?,0
CC1(C)CCC2=C(O1)c1ccccc1C(=O)C2=O,7.9µM,0
N#CCCC(=O)c1cccnc1,0,0
CCOc1ccc(N(Cc2cc3cc(OC)ccc3[nH]c2=O)S(C)(=O)=O)cc1,0,0
Cc1ccc(NC(=O)Nc2nnc(N(C)Cc3ccccc3)s2)c(C)c1,0,0
COc1cc(C2CC(=O)Nc3ccsc32)ccc1OCC(N)=O (stereo not given),0,0
COc1ccc(C2=NC(c3ccccc3)=Nc3ccc(C)cc3N2)cc1,0,79µM
COc1ccccc1N1CCN(C(=O)c2cc3c(-c4ccccc4F)nn(C)c3s2)CC1,?,0
SMILES,AID inh,UDG counter
Cc1c(C=O)c(C)n(-c2ccccc2)c1C,0,0
CCCCOc1ccc(CN2C(=O)C(=O)c3cc(C)ccc32)cc1OC,?,0
COc1ccc2c(c1)Cc1sc(NC(=O)c3cccc(Cl)c3)nc1-2,0,0
CCCOC(=O)c1c(NC(=O)C2c3ccccc3Oc3ccccc32)sc2c1CCCC2,0,0
CC(Oc1ccc(C(=O)c2ccccc2)cc1)C(=O)N1CCc2ccccc21 (stereo not given),0,79µM
CCn1cc(S(=O)(=O)c2ccc(C)cc2C)c(=O)c2cc(F)c(N3CCCC3)cc21,22µM,?
COc1ccc(Cn2c(SCc3ccc(C(=O)NC(C)c4ccccc4)cc3)nc3cccnc32)cc1 (stereo not given),0,0
Brc1ccc(-c2cn3c4ccccc4nc3n2CCCN2CCCC2)cc1,?,0
COc1ccccc1CN1CCC(CNC(=O)c2cnn(-c3ccc(C)c(C)c3)c2C2CCN(C(=O)OC(C)(C)C)CC2)CC1,?,0
CCSc1nc2sc3c(c2c(=O)n1-c1ccc(C)c(Cl)c1)CCN(C(C)=O)C3,0,?
Oc1ccc(NCc2ccccc2OCc2ccccc2F)cc1,20µM,0
[N-]=[N+]=Nc1ccc(C(=O)CSC[C@H](NC(=O)CC[C@H](N)C(=O)O)C(=O)NCC(=O)O)cc1,89µM,0
COc1ccc(/C=C/C(=O)N[C@@H]2C[C@H]3CC[C@@H]2C3)cc1,0,0
CCOc1ccc(N(C(C)C(=O)NCCSc2ccc(C)cc2)S(C)(=O)=O)cc1 (stereo not given),0,0
CCOc1ccccc1OCCCCn1c(-c2ccc(Cl)cc2)nc2ccccc2c1=O,32µM,0
CCc1ccc(-n2c(SCc3nc(-c4cc(OC)ccc4OC)no3)nnc2-c2ccccc2)cc1,?,0
